High-throughput results as filed in PubChem BioAssay.
Hits are enriched below; roughly 17% of the tested compounds scored in any of these assays.
TGFb SMAD3 inh: qHTS for Inhibitors of TGF-b; HepG2 CAGA-GFP TGF-b/SMAD3 reporter, GFP fluorescence, 18 h; TGF-beta stimulated, 500 pg/mL final; Potency, µM (highest dose often 46.1 µM), most hits filed as inhibitors; actives 1.2% (n = 410,000); AID 588855, 2011; note: nearly all actives have a fitted effect of over 65% in size
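HEPG2 CAGA-GFP, 1000 cells/well; 2 h settle, 37 C; cpd via pin tool; TGF-b 500 pg/mL final; 18 h, 37 C; GFP imaging ex488/em500-530; %Activity normalised to -TGF-b and +DMSO controls; CRC fit, curve class.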
ATXN2 expr inh: Primary qHTS for Inhibitors of ATXN expression | actives 0.72% (n = 360,000) | Potency, µM (highest dose often 57 µM), most hits filed as inhibitors | AID 1745845, 2022 | HEK-293 ATXN2-luciferase reporter, luminescence, 24 h; note: nearly all actives have a fitted effect of over 55% in size
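ATXN2-luciferase reporter cells (luciferase flanked by upstream and downstream ATXN2 gene portions) were treated 24 h at 37 °C with compounds at up to 57 uM. SteadyGlo luminescence gave expression; GF-AFC fluorescence gave viability.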
DT40 TDP1 no CPT: qHTS for Inhibitors of human tyrosyl-DNA phosphodiesterase 1 (TDP1): qHTS in cells in absence of CPT; actives 15% (n = 420,000); Potency, µM (series often up to 46.2 µM), usual class: inhibitors; DT40 Tdp1-/- hTDP1 cells, no CPT, ATP luminescence, 48 h; note: nearly all actives have a fitted effect of over 55% in size
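DT40 Tdp1-/-;hTDP1 cells, no CPT (DMSO vehicle only), 400 cells/well; compounds pin-transferred; ≥48 hr, 37 °C; CellTiter-Glo 30 min RT dark, luminescence read.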
TDP1 cell CPT: qHTS for Inhibitors of human tyrosyl-DNA phosphodiesterase 1 (TDP1): qHTS in cells in presence of CPT. chicken DT40 Tdp1-/-;hTDP1 cells + 20 nM CPT, ATP luminescence, 48 h. Potency, µM (doses to about 46.2 µM), usual class: inhibitors. actives 12% (n = 420,000). AID 686979, 2013; note: nearly all actives have a fitted effect of over 55% in size
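Chicken DT40 Tdp1-/- cells stably complemented with human TDP1 were seeded at 400 cells/well in medium containing 20 nM camptothecin, exposed to pin-transferred compounds, and grown at 37 °C for at least 48 hr. Viability was read as ATP luminescence.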
HepG2 viability: qHTS for Inhibitors of TGF-b: Cytotox Counterscreen; HepG2 CAGA-GFP viability, ATP luminescence, 18 h; Potency, µM (series often up to 46.1 µM), hits mostly cytotoxic; actives 0.76% (n = 410,000)
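CellTiter-Glo luminescence gave cytotoxicity after 18 hours at 37 degrees C. The cells were HepG2 CAGA-GFP in 1% FBS DMEM, stimulated with 500 pg/mL TGF-beta after compound addition. %Activity was normalised to no-cell wells (complete cell-killing) and DMSO (no toxicity), and curves were fitted and classified.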
ATXN viability: Viability Counterscreen for Primary qHTS for Inhibitors of ATXN expression; S2 cells (HEK-293 line with an ATXN2-luciferase reporter) viability, CellTiter-Fluor protease fluorescence, 24 h; Potency, µM (doses to about 56.7 µM), actives largely listed as cytotoxic; actives 0.49% (n = 400,000); AID 651635, 2014; note: nearly all actives have a fitted effect of over 40% in size
Numbers stand for hits; i = inactive; ? = inconclusive; nt = no result given; [ ] = remark or other dose. Calls come from the whole dose curve; as a rule, active = well fitted curve in the direction sought with a large enough effect; inconclusive = small, poorly fitted or top-dose-only effect, or another doubt; inactive = no such curve, though single readings can be large; an effect the other way counts as inactive or inconclusive.

SMILES | TGFb SMAD3 inh | ATXN2 expr inh | DT40 TDP1 no CPT | TDP1 cell CPT | HepG2 viability | ATXN viability
O=C(c1ccccc1)c1ccc(C(=O)N2CCN(c3ccccc3O)CC2)cc1 | i | nt | 12µM | 26µM | i | i
Cc1cccc(-c2noc(-c3ccc(NC4CCCC4)c([N+](=O)[O-])c3)n2)c1 | ? | i | i | i | i | i
O=C1CSc2ccc(C(=O)N3CCCCC3)cc2N1 | i | nt | ? | i | i | i
CNc1ccc(/C=C/c2ccccc2)cc1 | i | nt | ? | ? | i | nt
CCc1ccc(-n2nc(C)c3c(C)cc(=O)n(CC(=O)Nc4ccc(C(C)=O)cc4)c32)cc1 | i | i | 9.2µM | ? | i | i
C[N+]1(CC(=O)OC2CCCCCCCCCCC2)CCCC1 | i | i | 2.59µM | 4.11µM | i | i
CC(NC(=O)CCc1ccccc1)c1cc2c(cc1Cl)OCCO2 (stereo unspecified) | i | i | ? | 15µM | i | i
Cc1ccc(OCc2nc(-c3ccccn3)n[nH]2)cc1 | i | i | 4.6µM | 3.3µM | i | ?
CC(=O)Nc1cccc(-c2ccnc3c2CC(C(=O)Nc2ccc(Cl)cc2)O3)c1 (stereo unspecified) | i | ? | 16.4µM | 16.4µM | i | ?
CCOC(=O)C1=C(C)NC(SC)=NC1c1ccc(OC)cc1 (stereo unspecified) | i | i | i | i | i | i
O=c1oc2cc(Oc3c([N+](=O)[O-])cc(C(F)(F)F)cc3[N+](=O)[O-])ccc2c2c1CCCC2 | ? | ? | 13µM | 8.2µM | i | ?
CCOC(=O)c1c(C)[nH]c(C(=O)OCC(=O)N2c3ccccc3CC2C)c1C (stereo unspecified) | i | i | 18µM | ? | i | i
Cc1cc(S(=O)(=O)NCCc2csc(-c3cccc(F)c3)n2)ccc1F | ? | ? | 1.3µM | ? | 12.6µM | ?
Cc1ccccc1OCC(=O)Nc1ccc(Cc2ccncc2)cc1 | i | ? | ? | ? | i | i
Cc1c(C(=O)Nc2ccc3nc(N4CCOCC4)sc3c2)oc2ccccc12 | ? | i | ? | 25.9µM | i | ?
CCOC(=O)c1ccc(NC(=O)CN(c2ccc(C)cc2)S(=O)(=O)c2c(C)nn(C)c2C)cc1 | ? | i | ? | 23µM | i | i
COc1ccc(OC)c(CN2CCC3(CCC(CNC(=O)c4ccco4)O3)CC2)c1 (stereo unspecified) | nt | nt | i | i[9.04 µM] | nt | i
Cc1ccc(-c2cc(C(=O)N3CCN(c4ccccc4)CC3)c3ccccc3n2)cc1C | ? | nt | 16.4µM | ? | i | nt
Cc1nc2c(nc1C)C(=O)c1ccccc1C2=O | 2.2µM | ? | 4.6µM | 3.7µM | 3.5µM | ?
O=C(CC1Sc2ccccc2NC1=O)NNc1cc(Cl)ccc1Cl (stereo unspecified) | i | i | i | i | i | i
CCn1c(CNC(=O)c2ccc(OC)cc2)nnc1SCC(=O)Nc1ccccc1 | ? | i | i | i | i | i
CC1(C)CC(NC(=O)C2CCN(S(=O)(=O)c3ccccc3C(F)(F)F)CC2)CC(C)(C)N1 | i | i | i | i | i | i
